The assay concerns Zika virus NS2B-NS3 protease. The assay can be described thus: Primary screen GU AMC qHTS for Zika virus inhibitors (AID 1347154). Also: nearly all actives have a fitted effect of over 70% in size. Conditions: Zika NS2B-NS3 unlinked protease, AMC fluorogenic substrate; series mostly up to 54.1 µM. Put shortly:
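Fluorogenic AMC-substrate cleavage by noncovalent NS2B-NS3 protease complex (25 nM, pH 8.0 Tris buffer with Tween 20) followed for 15 minutes at room temperature (~20% conversion). Percent inhibition from ex340/em450 signal change, fitted by 4-parameter Hill equation.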

The structures appear in SMILES notation. Results filed as inconclusive are left out. A call without a number means that no potency is given here. Active and inactive are the calls of the source. Calls follow the shape of the dose curve; as a rule, active = well fitted inhibition curve with a large enough effect; inconclusive = small, poorly fitted or top-dose-only effect; inactive = flat fitted curve, though single readings scatter.

`COC(=O)[C@H](CCCN=C(N)N)NC(=O)CCCc1c(-c2ccccc2)[nH]c2c(F)cc(F)cc12`: the Potency entry was “inactive”.
The value for `COc1ccc(CC(N)C(=O)NC2C(O)[C@H](n3cnc4c(N(C)C)ncnc43)O[C@@H]2CO)cc1` (some centres not stated) was “inactive”.
